Assay outcomes (PubChem)
Shiga inhibitor = A qHTS for Small Molecule Inhibitors of Shiga Toxin; Vero cells, Shiga toxin protein synthesis inhibition reporter; inhibition, % at 38.7 µM; 290,000 compounds, 9.2% hits; in the data active = inhibition mostly above about 28%, no sharp cut-off; inactive = mostly below about 43%; note: 0% is about no effect
SARS PLpro yeast = qHTS of Yeast-based Assay for SARS-CoV PLP | S. cerevisiae expressing SARS-CoV PLpro, growth rescue | Potency, µM (titrated, usually from 32.9 µM), for the others: top-dose activity, positive = growth rescue, hits mostly activators | 330,000 compounds, 0.19% hits | AID 485353, 2010; note: potency is the fitted concentration of half-maximal effect; 0% is about no effect; nearly all actives have a fitted effect of over 55% in size
NS1 inh = qHTS Assay for Inhibitors of Influenza NS1 Protein Function; AID 2326, 2010; 270,000 compounds, 0.4% hits; Potency, µM (doses to about 46.1 µM), without a hit: at the highest dose activity, positive = more growth; note: potency is the fitted concentration of half-maximal effect; actives are rising curves; nearly all actives have a fitted effect of over 50% in size
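OD600 was taken as the measure of yeast growth restored by compound in an NS1-expressing S. cerevisiae strain. Cells had been washed out of glucose medium and diluted 1:100 into galactose -URA medium, pH 6.0.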
CHX counter = Cycloheximide Counterscreen for Small Molecule Inhibitors of Shiga Toxin. cell reporter, cycloheximide protein synthesis inhibition counterscreen. 300,000 compounds, 12% hits. max response, %. AID 2314, 2010; in the data active = max response mostly above about 13%, no sharp cut-off; inactive = mostly below about 14%; note: read at 38.3 µM for the half of the compounds with a filed dose; 0% is about no effect
An asterisk follows results filed as active; u = inconclusive; x = no result shown; + = active, no number. Rows were chosen to be rich in hits. Some 12% of all compounds tested hit in one or more screens of this group. Unless noted, calls come from the whole dose curve.

SMILES	Shiga inhibitor	SARS PLpro yeast	NS1 inh	CHX counter
O=C(O)COc1ccc(-c2nccc(-c3ccccn3)n2)cc1	20	1%	x	6
COC(=O)[C@]1(Cc2ccccc2)N[C@H](c2ccc(-c3ccc(Cl)c(Cl)c3)cc2)[C@@H]2C(=O)N(C)C(=O)[C@@H]21	x	0%	x	x
CCCOc1ccc(NC(=O)c2cc3cc(C)ccc3[nH]2)cc1	-6	-5%	5%	0
Oc1ccc(N=Nc2ccc3c(c2)OCO3)c2ccccc12	78*	0%	-4%	58*
CC(NC(=O)C1CCCN(S(=O)(=O)c2cccs2)C1)c1ccccc1 (stereo not drawn)	14	-2%	-9%	8
COc1ccc(S(=O)(=O)c2ccc(O)cc2)cc1	17	13%	u	3
CC(=O)c1ccc(OCc2cc(C(=O)N3CCOCC3)no2)cc1	79*	5%	-6%	43*
Cc1cccc(-c2nc(=S)c3c(o2)CCCC3)c1	129*	-17%	1%	48*
CC(=C/c1ccccc1)/C=N/NC(=O)c1cnccn1	51*	-7%	-11%	30*
Cc1c(C(=O)/C=C/c2cccs2)oc2ccc(F)cc12	73*	-13%	-11%	36*
O=C(N/N=C/c1ccc2cccc(OCc3ccccc3)c2n1)c1ccc(Br)cc1	38	1%	6%	18*
Nc1cc(C(=O)O)c(Oc2ccc(Cl)cc2Cl)cc1C(=O)O	-18	14%	21%	-1
O=C(CSC(=S)N1CCOCC1)Nc1nc(=O)c2ccccc2s1	5	1%	8%	17
COc1ccc(N(CC(=O)Nc2cccc(SC)c2)S(C)(=O)=O)cc1	49*	0%	-30%	23*
CCCC[C@@H]1CCCO[C@@](C(=O)NCc2cc(C)n(C)n2)(C(F)(F)F)C1	20	x	x	6
Cc1ccc(C(=O)OCc2nc3ccccc3s2)o1	x	-1%	x	x
O=C(c1ccc(F)cc1)N1CCOC(c2nc(-c3ccc(F)cc3)no2)C1 (stereo not drawn)	x	-6%	x	x
Cc1ccc(C[C@H](C(=O)O)N2C(=O)c3ccc(C(=O)O)cc3C2=O)cc1	5	4%	x	-3
Cc1ccc(SCc2cc(-c3ccc(Cl)cc3)no2)cc1	-7	0%	11%	2
COc1ccc(N(CC(=O)NCc2ccc(F)cc2)C(=O)c2snc(C(N)=O)c2N)cc1	4	16µM*	1%	8
COC(=O)NCC(C)OC(=O)Nc1cccc(Cl)c1 (stereo not drawn)	20	2%	-9%	11*
NC(=O)c1ccc(NC(=O)c2cc(S(=O)(=O)N3CCCCC3)ccc2N2CCOCC2)cc1	x	-9%	x	x
COc1cc(-c2nc(-c3ccc4c(c3)-c3ccccc3S4(=O)=O)c(-c3ccccc3)[nH]2)cc(OC)c1O	20	9%	u	22*
CCOC(=O)c1c(C)[nH]c(C(=O)CSc2nnc(C3CC3)n2N)c1C	30	14%	4%	17*
CCN(CC(=O)NCc1ccc(Cl)cc1)C(=O)c1ccc(S(=O)(=O)N(C)C)cc1	23	0%	x	-4
SMILES	Shiga inhibitor	SARS PLpro yeast	NS1 inh	CHX counter
O=C(Nc1nc2ccccc2[nH]1)c1cccc(Cl)c1	91*	-2%	6%	44*
COc1ccc(OC)c(/C=N\NC(=O)c2cc3c(ccc4ccccc43)o2)c1	-7	-8%	9%	17
CCC1CCCCN1CCCNC(=O)CNC(=O)c1nn(-c2ccc(OC)c(Cl)c2)c(=O)c2ccccc12 (stereo not drawn)	-12	1%	0%	-3
COC(CNC(=O)CCCn1nnnc1CN1CCOCC1)c1cccs1 (stereo not drawn)	2	-6%	-7%	-3
NC(=O)Cc1nc(-c2ccc([N+](=O)[O-])cc2)cs1	1	-5%	x	7
Cc1cnc(NC(=O)c2sc(Nc3ccccc3)nc2N)o1	90*	1%	-2%	28*
CCN1CC(CN(C)Cc2nc(Cc3ccccc3)no2)CC1=O (stereo not drawn)	5	0%	3%	-3
Cc1cc(C)c(CSc2ncnc3nc[nH]c23)c(C)c1	-10	0%	11%	-4
CCOC(=O)CC(=O)CSc1ncnc2c1cnn2-c1ccccc1	81*	-23%	1%	58*
COc1cccc2cc(/C(C)=N/Nc3nc(-c4cc(C)ccc4C)cs3)c(=O)oc12	-1	u	2%	1
O=C(NCc1nc2ccccc2[nH]1)c1ccc(Cl)c(S(=O)(=O)N2CCCC2)c1	32	-1%	u	14*
CCc1nonc1NC(=O)c1oc2ccc(C)cc2c1C	45*	-1%	0%	36*
CC(=O)Nc1ccc(S(=O)(=O)Nc2nnc(C(C)(C)C)s2)cc1	-3	u	4%	-1
CC(=O)c1ccc(OCc2cc(C(=O)N3CCC(Oc4ccccc4C)CC3)no2)cc1	143*	-5%	16%	90*
